Counter-ions that a name gives are not always drawn.
What follows are compounds tested on CLZ3 (HCA2 human fibroblast dual HR-NHEJ reporter) (assay: NHEJ repair efficiency (GFP+ cells) relative to control (log10 fold); higher = more non-homologous end joining). Settings: 5 µM; doxycycline 0.5 ug/mL.
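Note: compound given one day ahead of doxycycline, which switches on I-SceI endonuclease to cut the chromosomally integrated reporter and create DSBs.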

SMILES	NHEJ repair efficiency (log10)
COc1cc(CCC(C)=O)ccc1O [Zingerone]	0.275
C=C1CC[C@@H]2[C@](C)(CO)[C@H](O)CC[C@@]2(C)[C@H]1C/C=C1\C=COC1=O [Dehydroandrographolide]	0.015
O=C(O)C1=CO[C@@H](O[C@@H]2O[C@H](CO)[C@@H](O)[C@H](O)[C@H]2O)[C@@H]2C(CO)=CC[C@H]12 [Geniposidic acid]	-0.068
CC(C)=CCC[C@](C)(O[C@@H]1O[C@H](CO)[C@@H](O)[C@H](O)[C@H]1O)[C@H]1CC[C@]2(C)[C@@H]1[C@H](O)C[C@@H]1[C@@]3(C)CC[C@H](O)C(C)(C)[C@@H]3[C@@H](O[C@@H]3O[C@H](CO)[C@@H](O)[C@H](O)[C@H]3O[C@@H]3OC[C@@H](O)[C@H](O)[C@H]3O)C[C@]12C [Notoginsenoside R1]	-0.0455
CC1(C)CC[C@]2(C(=O)O)CC[C@]3(C)C(=CC[C@@H]4[C@@]5(C)CC[C@H](O)C(C)(C)[C@@H]5CC[C@]43C)[C@@H]2C1 [Oleanolic Acid]	0.0316
COc1cc(C2Oc3cc([C@H]4Oc5cc(O)cc(O)c5C(=O)[C@@H]4O)ccc3OC2CO)ccc1O (some centres undefined) [Silymarin Ⅱ]	-0.124
COc1cc2ccc(=O)oc2cc1O [Scopoletin]	-0.0239
COc1cc(OC)c2ccc(=O)oc2c1 [Citropten]	0.137
O=c1c(O[C@@H]2O[C@H](CO)[C@@H](O)[C@H](O)[C@H]2O)c(-c2ccc(O)c(O)c2)oc2cc(O)cc(O)c12 [Isoquercitrin]	-0.0426
O=C(O)C(O)c1ccccc1 (centres undefined) [Mandelic Acid]	0.0554
COc1ccc2[nH]cc(CCNC(C)=O)c2c1 [Melatonin]	0.0863
c1ccc([C@H]2CN3CCSC3=N2)cc1 [Levamisole hydrochloride]	0.0656
CC(=O)[C@H]1CC[C@H]2[C@@H]3CCC4=CC(=O)CC[C@]4(C)[C@H]3CC[C@]12C [Lutin]	0.0637
COc1c(O)cc2c(c1O)[C@@H]1O[C@H](CO)[C@@H](O)[C@H](O)[C@H]1OC2=O [Bergenin]	0.0025
C=C(C)[C@@H]1CC[C@]2(C(=O)O[C@@H]3O[C@H](CO[C@@H]4O[C@H](CO)[C@@H](O[C@@H]5O[C@@H](C)[C@H](O)[C@@H](O)[C@H]5O)[C@H](O)[C@H]4O)[C@@H](O)[C@H](O)[C@H]3O)CC[C@]3(C)[C@H](CC[C@@H]4[C@@]5(C)CC[C@H](O[C@@H]6OC[C@H](O)[C@H](O)[C@H]6O[C@@H]6O[C@@H](C)[C@H](O)[C@@H](O)[C@H]6O)[C@@](C)(CO)[C@@H]5CC[C@]43C)[C@@H]12 [Anemoside B4]	-0.0464
O=C(/C=C/c1ccc(O)c(O)c1)O[C@@H]1[C@H](O)C[C@@](O)(C(=O)O)C[C@H]1OC(=O)/C=C/c1ccc(O)c(O)c1 [Isochlorogenic acid B]	0.142
CC[C@H](/C=C/[C@@H](C)[C@H]1CC[C@H]2[C@@H]3CC=C4C[C@@H](O)CC[C@]4(C)[C@H]3CC[C@]12C)C(C)C [Stigmasterol]	-0.155
O=c1ccc2ccccc2o1 [Coumarin]	-0.104
CC(C)(O)CC[C@@H](O)C(C)(O)[C@H]1CC[C@@]2(O)C3=CC(=O)[C@@H]4C[C@@H](O)[C@@H](O)C[C@]4(C)[C@H]3CC[C@]12C (stereo partly drawn) [Β-Hydroxyecdysone]	-0.034
COC(=O)C1=CO[C@@H](O[C@@H]2O[C@H](CO)[C@@H](O)[C@H](O)[C@H]2O)[C@@H]2[C@H](C)O[C@@H](O)C[C@H]12 [Morroniside]	0.0778

SMILES	NHEJ repair efficiency (log10)
CC1(C)CCC2(CO)C(=C3C=CC4C5(C)CCC(OC6OC(COC7OC(CO)C(O)C(O)C7O)C(OC7OC(CO)C(O)C(O)C7O)C(O)C6O)C(C)(CO)C5CCC4(C)C3(C)CC2O)C1 (centres undefined) [Clinopodiside A]	-0.0569
COC(=O)[C@H]1O[C@@H](Oc2cc3oc(-c4ccc(O)cc4)cc(=O)c3c(O)c2O)[C@H](O)[C@@H](O)[C@@H]1O [Scutellarin Methyl Ester]	-0.156
C[C@@H]1CC[C@@]2(OC1)O[C@H]1C[C@H]3[C@@H]4CC[C@H]5C[C@@H](O)CC[C@]5(C)[C@H]4CC[C@]3(C)[C@H]1[C@@H]2C [Tigogenin]	0.0196
COc1ccc(-c2cc(=O)c3c(O)c(OC)c(O)c(OC)c3o2)cc1 [Nevadensin]	-0.111
C[C@H](CCC(=O)O)[C@H]1CC[C@H]2[C@@H]3C[C@H](O)[C@@H]4C[C@H](O)CC[C@]4(C)[C@H]3CC[C@]12C [Hyodesoxycholic acid]	-0.299
C=C(CC[C@@H](C(=O)O)[C@H]1[C@H](O)C[C@@]2(C)C3=C(CC[C@]12C)[C@@]1(C)CC[C@H](OC(C)=O)C(C)(C)[C@@H]1CC3)C(C)C [Pachymic Acid]	-0.118
COc1cc2c(cc1OC)-c1cc3ccc4c(c3c[n+]1CC2)OCO4 [Epiberberine]	-0.03
O=c1c(O)c(-c2ccc(O)c(O)c2)oc2cc(O)ccc12 [Fisetin]	-0.223
C[C@@H]1CC[C@@]2(OC1)O[C@H]1C[C@H]3[C@@H]4CC=C5C[C@@H](O)C[C@@H](O)[C@]5(C)[C@H]4CC[C@]3(C)[C@H]1[C@@H]2C [Ruscogenin]	-0.0127
O=C1CCC[C@@H]2[C@H]3CCC[N+]4([O-])CCC[C@@H](CN12)[C@@H]34 (some centres undefined) [Oxymatrine]	0.0707
Cc1c(O)c(C)c2c(c1O)C(=O)C[C@@H](c1ccc(O)cc1)O2 [Farrerol]	-0.0045
O=C(/C=C/c1ccc(O)c(O)c1)OC[C@H]1O[C@@H](OCCc2ccc(O)c(O)c2)[C@H](O)[C@@H](O)[C@@H]1O [Calceolarioside B]	-0.0242
COc1cc(O)c2c(=O)c(O[C@@H]3O[C@H](CO)[C@@H](O)[C@H](O)[C@H]3O)c(-c3ccc(O[C@@H]4O[C@H](CO)[C@@H](O)[C@H](O)[C@H]4O)cc3)oc2c1 [Complanatoside]	-0.0413
COc1cc(C[C@H](C)[C@H](C)Cc2ccc3c(c2)OCO3)ccc1O [Anwuligan]	0.0149
O=C1Nc2ccccc2/C1=C1/Nc2ccccc2C1=O [Indirubin]	-0.0691
C=CCc1ccc(O)c(-c2cc(CC=C)ccc2O)c1 [Magnolol]	0.0133
CC1(C)[C@@H](O[C@H]2O[C@H](C(=O)O)[C@@H](O)[C@H](O)[C@H]2O[C@@H]2O[C@H](C(=O)O)[C@@H](O)[C@H](O)[C@H]2O)CC[C@]2(C)[C@H]3C(=O)C=C4[C@@H]5C[C@@](C)(C(=O)O)CC[C@]5(C)CC[C@@]4(C)[C@]3(C)CC[C@@H]12 [Glycyrrhizic acid]	0.142
C[C@@H]1O[C@@H](Oc2cc(O)c3c(=O)c(O[C@@H]4O[C@@H](C)[C@H](O)[C@@H](O)[C@H]4O)c(-c4ccc(O)cc4)oc3c2)[C@H](O)[C@H](O)[C@H]1O [Kaempferitrin]	0.0262
OC[C@H]1O[C@H](OC[C@H]2O[C@H](O[C@]3(CO)O[C@H](CO)[C@@H](O)[C@@H]3O)[C@H](O)[C@@H](O)[C@@H]2O)[C@H](O)[C@@H](O)[C@H]1O [Raffinose]	-0.133
